In all, about 310,000 compounds went through this assay and about 14,000 (4.5%) showed an effect of 50% or more. The effect is printed as a negative number. This excerpt belongs to a sample that is enriched for strong results.
Biological target: human ether-à-go-go-related gene (hERG) potassium channel (human, UniProt Q12809)
Assay: primary screen, population patch clamp on CHO cells stably expressing hERG; higher = less effect of the substance
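Note: peak tail current of the secondary pulse compared with the same well before compound.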

human ether-à-go-go-related gene (hERG) potassium channel, sequence (Q12809 whole entry, looked up): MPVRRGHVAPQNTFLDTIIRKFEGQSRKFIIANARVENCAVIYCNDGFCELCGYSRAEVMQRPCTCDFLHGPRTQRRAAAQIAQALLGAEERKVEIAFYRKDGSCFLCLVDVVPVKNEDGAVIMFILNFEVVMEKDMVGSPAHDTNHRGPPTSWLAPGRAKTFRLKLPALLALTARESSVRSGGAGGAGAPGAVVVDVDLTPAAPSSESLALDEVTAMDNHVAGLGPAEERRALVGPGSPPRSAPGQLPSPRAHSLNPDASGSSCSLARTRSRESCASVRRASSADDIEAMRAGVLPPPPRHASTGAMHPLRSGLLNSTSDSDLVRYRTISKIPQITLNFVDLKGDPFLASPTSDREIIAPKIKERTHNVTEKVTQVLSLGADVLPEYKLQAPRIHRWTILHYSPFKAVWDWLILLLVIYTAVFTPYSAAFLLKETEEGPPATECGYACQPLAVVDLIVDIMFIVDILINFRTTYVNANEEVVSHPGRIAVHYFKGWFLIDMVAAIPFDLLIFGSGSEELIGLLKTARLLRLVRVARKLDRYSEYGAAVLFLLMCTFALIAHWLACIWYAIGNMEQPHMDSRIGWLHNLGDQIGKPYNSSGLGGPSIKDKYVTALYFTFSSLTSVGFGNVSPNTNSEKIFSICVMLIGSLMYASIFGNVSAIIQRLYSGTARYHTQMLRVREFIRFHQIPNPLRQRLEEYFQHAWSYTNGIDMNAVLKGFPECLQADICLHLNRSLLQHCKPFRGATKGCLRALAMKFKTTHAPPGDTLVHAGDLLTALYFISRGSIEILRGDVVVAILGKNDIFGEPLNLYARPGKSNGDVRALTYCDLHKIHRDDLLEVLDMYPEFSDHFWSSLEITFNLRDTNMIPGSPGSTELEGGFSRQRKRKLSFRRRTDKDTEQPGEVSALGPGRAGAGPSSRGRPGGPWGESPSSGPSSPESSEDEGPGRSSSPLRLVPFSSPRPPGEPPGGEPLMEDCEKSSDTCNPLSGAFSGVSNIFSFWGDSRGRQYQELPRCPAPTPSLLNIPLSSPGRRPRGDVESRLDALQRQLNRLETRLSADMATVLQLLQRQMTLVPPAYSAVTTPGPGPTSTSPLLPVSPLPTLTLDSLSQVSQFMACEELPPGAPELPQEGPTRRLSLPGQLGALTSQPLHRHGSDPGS

Row | SMILES | hERG current change (%, negative = inhibition) at 10uM
1 | CCN(CC)S(=O)(=O)c1cc(NC(=O)Cc2n[nH]c(=O)c3ccccc23)ccc1C | -21.2%
2 | Cc1nc2ccccc2n1C1CCN(CC(=O)Nc2ccccc2Br)CC1 | -25%
3 | COc1cc(C(=O)N[C@@H](Cc2c[nH]c3ccccc23)C(=O)O)cc(OC)c1OC | -53.1%
4 | Cn1c(SCc2nc(-c3ccc(Cl)cc3)no2)nnc1-c1ccccc1 | -22.5%
5 | CN1CCN(C(=O)C2=C[C@@H](c3ccccc3)C[C@@H](OCCCCO)O2)CC1 | -6.11%
6 | COCCCNC(=O)CCn1c(=O)c2ccccc2n(CC(=O)Nc2ccccc2C)c1=O | 9.98%
7 | COC(=O)CC1C(=O)NCCN1C(=O)c1c(F)cccc1F (stereo not drawn) | 14.5%
8 | COc1ccc(N2CCN(CC(O)COCc3ccccc3)CC2)cc1.Cl (stereo not drawn) | -25.2%
9 | COc1cccc(CN2CCN(C3CCN(c4ccccc4C)CC3)CC2CCO)c1 (stereo not drawn) | -66.2%
10 | Cc1ccc(C(=O)N/C(=C\c2cccs2)C(=O)NCCc2ccccn2)cc1C | -1.92%
11 | CCCCCCCN1CCN=C1N(C)C | -67.7%
12 | Cc1cc(C)cc(OCC(=O)N2N=C(C(F)(F)F)CC2(O)C(C)(C)C)c1 (stereo not drawn) | 3.64%
13 | Cc1c(C(N)=O)sc(N)c1C(=O)OC(C)C | 9.72%
14 | CC[n+]1c(/C=C/N(C)c2ccccc2)n(-c2ccccc2)c2ccc(-c3nc4ccccc4s3)cc21.[I-] | -81.1%
15 | COc1ccc(/C=N/N=C2/NC(=O)C(CC(=O)O)S2)cc1OCc1ccc(Cl)cc1 (stereo not drawn) | -1.97%
16 | CCOc1ccc(C(=O)Nc2c3c(nn2-c2ccccc2)CS(=O)(=O)C3)cc1 | 4.84%
17 | Cl.N=c1n(Cc2ccccc2)c2ccccc2n1CC(O)COc1ccccc1 (stereo not drawn) | -74.6%
18 | Cc1ccc(-n2c(SCn3nnc4ccccc4c3=O)nnc2-c2cccnc2)c(C)c1 | -39.3%
19 | CS(=O)(=O)c1cccc(-c2nnc(NC(=O)CCS(=O)(=O)c3ccccc3)o2)c1 | 3.82%
20 | C=CCOC(Cn1ccnc1)c1ccc(Cl)cc1Cl (stereo not drawn) | -29.6%
21 | CC1CCCN(CC(O)COCC2COc3ccccc3O2)C1.Cl (stereo not drawn) | -28.2%
22 | CCc1onc(C)c1C(=O)Nc1ccc(N2CCOCC2)cc1 | 15%
23 | CC(=O)N1CCN(C2=NC(=O)/C(=C/c3ccc(OS(=O)(=O)c4ccccc4)cc3)S2)CC1 | -69.6%

Row | SMILES | hERG current change (%, negative = inhibition) at 10uM
24 | COc1cccc(NC(=O)CCc2nc(-c3ccccc3F)no2)c1 | -0.885%
25 | COc1c(F)c(F)c(C(=O)Nc2ccccc2N2CCN(C(=O)C(C)C)CC2)c(F)c1F | 6.51%
26 | CC(C)c1onc(C(=O)N2CCN(c3ccc(F)cc3)CC2)c1[N+](=O)[O-] | -19.9%
27 | CCOC(=O)CN1C(=O)S/C(=C/c2ccco2)C1=O | 9.39%
28 | Cc1ccc2c(c1)N(C(=O)CCC(=O)N1CCN(c3ccccn3)CC1)CCO2 | -52.2%
29 | COc1ccc(C(=O)OCc2cc(=O)n3c(C)csc3n2)cc1F | -2.77%
30 | CCN(CC)CC(=O)NC1CCCc2c1cnn2-c1cc(F)cc(F)c1 (stereo not drawn) | -9.77%
31 | CCc1ccc2c(CN(CC)Cc3nc4ccccc4c(=O)[nH]3)cc(=O)oc2c1 | -71.6%
32 | OCCNc1c2c(nc3ccccc13)CCCC2 | -39%
33 | Cc1ccccc1CN(c1ccc(C(=O)N/N=C/c2ccc(OCC(N)=O)cc2)cc1)S(C)(=O)=O | 5.85%
34 | c1ccc2nc3c(nc2c1)c1ccccc1n3CCN1CCOCC1 | -48.5%
35 | Nn1c(Cc2cccc3ccccc23)nnc1SCC(=O)N1CC(=O)Nc2ccccc21 | 7.01%
36 | CC1(C)COC(c2coc3ccccc3c2=O)OC1 | 3.85%
37 | CCn1cc(C(=O)NCCCN(CC(C)C)CC(C)C)c(=O)c2cc(S(=O)(=O)N3CCOCC3)ccc21 | -11.3%
38 | CCc1ccc(CN(C)CC(O)COc2cccc3ccccc23)cc1 (stereo not drawn) | -25.2%
39 | NC(=O)c1ccsc1NC(=O)COC(=O)c1cnccn1 | 2.13%
40 | Cc1oc(-c2cccc(Cl)c2)nc1CN(C)C1CCOC1 (stereo not drawn) | 0.385%
41 | CC1CCN(C(=O)c2ccc(CS(=O)(=O)Cc3ccccc3)cc2)CC1 | -33.6%
42 | FC(F)(F)c1ccc(N2CCOCC2)c(Nc2nc3ccccc3n3cnnc23)c1 | 7.53%
43 | CN(CC(=O)Nc1cccc(F)c1)C(=O)c1ccc(N2CCCCC2)c([N+](=O)[O-])c1 | -8.94%
44 | C=CCn1c(SCn2nnc3ccccc3c2=O)nnc1-c1ccc(Br)cc1 | -62.7%
45 | O=C(O)c1ccc(COc2ccc3c4c(c(=O)oc3c2)CCC4)o1 | 21.4%
46 | CCOC(=O)N1CCN(C(=O)CSCC(=O)Nc2nc(-c3ccc(C)cc3)cs2)CC1 | -14.1%

Row | SMILES | hERG current change (%, negative = inhibition) at 10uM
47 | COC(=O)c1ccc(COc2ccc(/C=N/NC(N)=S)cc2)o1 | -5.9%
48 | Cc1ccc2cc(S(=O)(=O)NCCC(=O)O)ccc2c1 | -2.04%
49 | O=C(c1ccc2c(c1)OCO2)N1CCOCC1 | 17.5%
50 | CSc1nc(-c2ccccc2)nn1S(=O)(=O)c1ccccc1 | 7%
51 | O=C(Cc1ccc(Cl)cc1)NCCN1CCN(C(=O)Cc2ccc(Cl)cc2)CC1 | -53.4%
52 | O=C(NS(=O)(=O)Oc1ccc(Cl)cc1)OC[C@@H]1CCCN2CCCC[C@H]12 | 28.2%
53 | COc1ccc(COCC(O)CN2CCC(CN3C(=O)c4cccc5cccc(c45)C3=O)CC2)cc1OC.Cl (stereo not drawn) | -71.5%
54 | CCN1CCN(Cc2ccc(NC(=O)c3cc(NC(=O)c4cncc(-c5cccs5)c4)cc(OC)c3)cc2C(F)(F)F)CC1.O=C(O)C(F)(F)F | 9.85%
55 | COc1ccc2c(c1)c(=O)c(C(=O)c1ccc(Cl)cc1)cn2CC(=O)Nc1ccc(F)cc1 | 12.4%
56 | Cc1ccc2c(c1)C1CN(C)CCC1N2S(=O)(=O)c1ccccc1F (stereo not drawn) | -32.4%
57 | Cc1ccc(-c2cc(C(=O)N3CCN(c4ncccn4)CC3)c3ccccc3n2)cc1 | -40.9%
58 | CCCCOC(=O)c1ccc(NC(=O)c2ocnc2C)cc1 | -8.8%
59 | O=C(CSC1=NCCS1)NC(NC(=O)CSC1=NCCS1)c1ccccc1 | 18.6%
60 | O=C(NCCN1CCOCC1)c1ccc(CS(=O)(=O)c2ccc(Br)cc2)o1 | -2.9%
61 | COc1cccc(Nc2ncnc3sc(C)cc23)c1.Cl | -8.64%
62 | CC1(C)Cc2c(cnn2-c2cccc(F)c2)C(NC(=O)c2cc[n+]([O-])cc2)C1 (stereo not drawn) | -37.3%
63 | CC1Cc2ccccc2N1C(=O)c1cc2sccc2n1Cc1ccc(F)cc1 (stereo not drawn) | 12.3%
64 | COc1cc2[nH]c3c(=O)n(CCN(C(C)C)C(C)C)cnc3c2cc1OC | -13.3%
65 | COC(=O)CN1C(CN2CCOCC2)=Nc2ccc(Br)cc2C1c1ccccc1 (stereo not drawn) | -75.3%
66 | O=C(/C=C/c1ccc([N+](=O)[O-])cc1)N1CCN(c2ccccc2F)CC1 | -34.2%
67 | Cc1cc(OC(C)C(=O)NCc2ccncc2)c2c(C)cc(=O)oc2c1 (stereo not drawn) | -49.2%
68 | CCn1c(SCc2ccc(OC)c(F)c2)nc2ccccc2c1=O | 23.4%
69 | N#CCSc1nnc(COc2ccccc2)n1-c1ccccc1 | -10.7%

Row | SMILES | hERG current change (%, negative = inhibition) at 10uM
70 | COc1ccccc1CNC(=O)Cn1cc([N+](=O)[O-])ccc1=O | 15.2%
71 | Brc1cccc(OCCCCN2CCCCC2)c1.O=C(O)C(=O)O | -68.9%
72 | Cc1ccccc1CN1CCC(n2nccc2NC(=O)CCCc2ccccc2)CC1 | -49.3%
73 | O=C(CN1CCCCC1)Nc1c2c(nc3ccccc13)N(c1ccccc1)CC2.O=C(O)C(=O)O | 3.12%
74 | CC1(OC(=O)CCc2ccccc2)C(=O)C=C2C=C(c3ccc(C#N)cc3)N(C3CC3)C=C2C1=O (stereo not drawn) | -51.7%
75 | CC(=O)Nc1ccc(CN(C)CC2CCCN(CCc3cccc(C(F)(F)F)c3)C2)cc1 (stereo not drawn) | -68.4%
76 | O=C(CCc1nnc2ccc(NCc3ccco3)nn12)N1CCN(c2ccccc2F)CC1 | -20.5%
77 | Cc1ccc(CN(C(=O)c2cc3ccccc3oc2=O)C2CCS(=O)(=O)C2)cc1 (stereo not drawn) | -34%
78 | CC1CCN(CC(=O)Nc2cccc([N+](=O)[O-])c2)CC1 | 3.53%
79 | CCOC(=O)Cc1csc(NC(=O)Cc2cccs2)n1 | 6.28%
80 | CCNC(=O)COc1ccc(-c2ccccc2)cc1 | -19.4%
81 | O=C(CN1CCN(C(=O)c2cncn2-c2ccc(F)cc2)CC1)Nc1ccccc1C(F)(F)F | -70%
82 | CCOC(=O)c1c(NC(C)=O)sc2c(OCCN(CC)CC)c(Br)ccc12 | -54.8%
83 | CCn1c(SCc2nc(-c3ccccc3)no2)nnc1-c1ccco1 | -36.3%
84 | O=C(COC(=O)c1cccc(S(=O)(=O)NCc2ccccc2)c1)NCC1CCCO1 (stereo not drawn) | 3.36%
85 | Nc1cccnc1S(=O)(=O)c1ccccc1 | 13.8%
86 | O/N=C/c1cc2ccccc2n1Cc1ccccc1F | 13.6%
87 | CCOC(=O)N1CCC(N2Cc3cccc(C(=O)Nc4ccc(N(CC)CC)cc4C)c3C2=O)CC1 | -7.16%
88 | CCn1c(SCC(=O)Nc2nc3c(s2)CCCC3)nnc1-c1ccccc1 | -56.2%
89 | CCOc1ccc(-c2nc(C#N)c(N3CCN(C)CC3)o2)cc1 | -32.5%
90 | O=C1N(Cc2cccnc2)C[C@@H]2C[C@@H](c3ccc4nsnc4c3)N3CCC[C@@]123 | -11.3%
